Hit rate of the full screen: of about 5,500 compounds, about 2,000 (36%) were called active. Roughly 18% stayed inconclusive and do not appear here. No stated cut-off is given here; in the data, active means normalized growth mostly below about 0.91 (no sharp cut-off); inconclusive means no clear call, values can overlap the other calls; inactive means mostly above about 0.92. The list shows a part of the results.
Test: chemical genetic growth profiling, strain panel (AID 1159580);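 further: tested at 20 µM; growth read once vehicle control cultures reached saturation at 30 °C; 1 = growth at the plate median or of vehicle wells; lower values mean less growth of the strain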
Details: growth OD

Measured: normalized growth

CC(=O)OCC(CCn1cnc2cnc(N)nc21)COC(C)=O
inactive: S. cerevisiae deletion strains, locus YJR075W, strain HOC1, active compounds read low 0.991 | S. cerevisiae deletion strains, locus YKL009W, strain mrt4, active compounds read low 0.973 | S. cerevisiae deletion strains, locus YKL068W, active compounds read low 0.977 | S. cerevisiae deletion strains, locus YKL085W, strain MDH1 (second series), active compounds read low 0.971 | S. cerevisiae deletion strains, locus YKL085W, strain MDH1, active compounds read low 0.971 | S. cerevisiae deletion strains, locus YKL160W, strain elf1, active compounds read low 0.981 | S. cerevisiae deletion strains, locus YKL190W, strain CNB1, active compounds read low 0.989 | S. cerevisiae deletion strains, locus YKR001C, strain vps1, active compounds read low 0.986 | S. cerevisiae deletion strains, locus YKR026C, strain gcn3, active compounds read low 0.991 | S. cerevisiae deletion strains, locus YKR091W, strain srl3, active compounds read low 0.989 | S. cerevisiae deletion strains, locus YLL001W, strain dnm1, active compounds read low 0.986 | S. cerevisiae deletion strains, locus YLL026W, active compounds read low 0.987 | S. cerevisiae deletion strains, locus YLL041C, strain sdh2, active compounds read low 0.99 | S. cerevisiae deletion strains, locus YLR027C, strain aat2, active compounds read low 0.97 | S. cerevisiae deletion strains, locus YLR039C, strain RIC1, active compounds read low 0.955 | S. cerevisiae deletion strains, locus YLR058C, strain SHM2, active compounds read low 0.977 | S. cerevisiae deletion strains, locus YLR102C, strain apc9, active compounds read low 0.963 | S. cerevisiae deletion strains, locus YLR113W, strain HOG1, active compounds read low 0.966 | S. cerevisiae deletion strains, locus YLR221C, strain rsa3, active compounds read low 1 | S. cerevisiae deletion strains, locus YLR258W, strain gsy2, active compounds read low 0.992 | S. cerevisiae deletion strains, locus YLR262C, strain YPT6 (second series), active compounds read low 0.985 | S. cerevisiae deletion strains, locus YLR262C, strain YPT6, active compounds read low 0.96 | S. cerevisiae deletion strains, locus YLR268W, strain sec22, active compounds read low 0.964 | S. cerevisiae deletion strains, locus YLR320W, strain mms22, active compounds read low 1.01 | S. cerevisiae deletion strains, locus YLR330W, strain CHS5, active compounds read low 0.986 | S. cerevisiae deletion strains, locus YLR342W, strain FKS1 (second series), active compounds read low 1.03 | S. cerevisiae deletion strains, locus YLR342W, strain FKS1, active compounds read low 0.989 | S. cerevisiae deletion strains, locus YLR357W, strain rsc2, active compounds read low 0.969 | S. cerevisiae deletion strains, locus YLR370C, strain arc18, active compounds read low 0.994 | S. cerevisiae deletion strains, locus YLR371W, strain rom2, active compounds read low 0.955 | S. cerevisiae deletion strains, locus YLR384C, strain iki3, active compounds read low 0.974 | S. cerevisiae deletion strains, locus YLR418C, strain cdc73, active compounds read low 0.982 | S. cerevisiae deletion strains, locus YML016C, strain PPZ1, active compounds read low 0.981 | S. cerevisiae deletion strains, locus YML032C, strain rad52, active compounds read low 0.975 | S. cerevisiae deletion strains, locus YML120C, strain ndi1, active compounds read low 0.989 | S. cerevisiae deletion strains, locus YML124C, strain tub3, active compounds read low 0.973 | S. cerevisiae deletion strains, locus YMR058W, strain fet3, active compounds read low 0.988 | S. cerevisiae deletion strains, locus YMR078C, strain ctf18, active compounds read low 0.972 | S. cerevisiae deletion strains, locus YMR125W, strain sto1, active compounds read low 0.986 | S. cerevisiae deletion strains, locus YMR129W, active compounds read low 0.986 | S. cerevisiae deletion strains, locus YMR205C, strain PFK2, active compounds read low 0.992 | S. cerevisiae deletion strains, locus YMR223W, strain ubp8, active compounds read low 0.988 | S. cerevisiae deletion strains, locus YMR231W, strain pep5, active compounds read low 0.986 | S. cerevisiae deletion strains, locus YMR263W, strain SAP30, active compounds read low 0.993 | S. cerevisiae deletion strains, locus YMR307W, strain GAS1, active compounds read low 0.957 | S. cerevisiae deletion strains, locus YNL067W, strain RPL9B, active compounds read low 1 | S. cerevisiae deletion strains, locus YNL071W, strain lat1, active compounds read low 0.995 | S. cerevisiae deletion strains, locus YNL128W, strain TEP1, active compounds read low 0.992 | S. cerevisiae deletion strains, locus YNL153C, strain GIM3, active compounds read low 0.996 | S. cerevisiae deletion strains, locus YNL183C, strain NPR1, active compounds read low 0.959 | S. cerevisiae deletion strains, locus YNL209W, strain ssb2, active compounds read low 0.994 | S. cerevisiae deletion strains, locus YNL233W, strain BNI4, active compounds read low 0.99 | S. cerevisiae deletion strains, locus YNL248C, strain rpa49, active compounds read low 0.991 | S. cerevisiae deletion strains, locus YNL250W, strain rad50, active compounds read low 0.971 | S. cerevisiae deletion strains, locus YNL271C, strain bni1, active compounds read low 0.956 | S. cerevisiae deletion strains, locus YNL298W, strain CLA4, active compounds read low 0.946 | S. cerevisiae deletion strains, locus YNL307C, strain MCK1, active compounds read low 0.99 | S. cerevisiae deletion strains, locus YNL322C, strain KRE1 (second series), active compounds read low 0.995 | S. cerevisiae deletion strains, locus YNL322C, strain KRE1, active compounds read low 0.99 | S. cerevisiae deletion strains, locus YNR049C, strain mso1, active compounds read low 0.983 | S. cerevisiae deletion strains, locus YNR052C, strain pop2, active compounds read low 0.967 | S. cerevisiae deletion strains, locus YOL006C, strain TOP1, active compounds read low 0.955 | S. cerevisiae deletion strains, locus YOL012C, strain htz1 0.703 | S. cerevisiae deletion strains, locus YOL147C, strain pex11, active compounds read low 0.969 | S. cerevisiae deletion strains, locus YOR001W, strain rrp6, active compounds read low 0.974 | S. cerevisiae deletion strains, locus YOR061W, strain CKA2, active compounds read low 0.966 | S. cerevisiae deletion strains, locus YOR069W, strain VPS5, active compounds read low 0.982 | S. cerevisiae deletion strains, locus YOR070C, strain gyp1, active compounds read low 0.996 | S. cerevisiae deletion strains, locus YOR080W, strain dia2, active compounds read low 0.975 | S. cerevisiae deletion strains, locus YOR083W, strain WHI5, active compounds read low 0.987 | S. cerevisiae deletion strains, locus YOR106W, strain vam3, active compounds read low 0.982 | S. cerevisiae deletion strains, locus YOR136W, strain idh2, active compounds read low 0.959 | S. cerevisiae deletion strains, locus YOR144C, strain elg1, active compounds read low 0.958 | S. cerevisiae deletion strains, locus YOR184W, strain ser1, active compounds read low 0.966 | S. cerevisiae deletion strains, locus YOR231W, strain MKK1, active compounds read low 0.991 | S. cerevisiae deletion strains, locus YOR265W, strain rbl2, active compounds read low 0.98 | S. cerevisiae deletion strains, locus YOR270C, strain vph1, active compounds read low 1 | S. cerevisiae deletion strains, locus YOR290C, strain snf2, active compounds read low 1.01 | S. cerevisiae deletion strains, locus YOR316C, strain cot1, active compounds read low 0.958 | S. cerevisiae deletion strains, locus YPL051W, strain arl3, active compounds read low 0.984 | S. cerevisiae deletion strains, locus YPL055C, strain LGE1, active compounds read low 0.992 | S. cerevisiae deletion strains, locus YPL078C, strain atp4, active compounds read low 0.976 | S. cerevisiae deletion strains, locus YPL106C, strain sse1, active compounds read low 0.973 | S. cerevisiae deletion strains, locus YPL240C, strain hsp82, active compounds read low 0.973 | S. cerevisiae deletion strains, locus YPL241C, strain CIN2, active compounds read low 0.993 | S. cerevisiae deletion strains, locus YPL256C, strain CLN2, active compounds read low 0.958 | S. cerevisiae deletion strains, locus YPR119W, strain clb2, active compounds read low 0.974 | S. cerevisiae deletion strains, locus YPR141C, strain kar3, active compounds read low 0.943 | S. cerevisiae deletion strains, locus YPR163C, strain tif3, active compounds read low 0.966 | S. cerevisiae deletion strains, locus YPR167C, strain met16, active compounds read low 0.962 | S. cerevisiae deletion strains, strain wtn01, active compounds read low 0.965 | S. cerevisiae strains, strain wild type, active compounds read low 0.994
